# Assay results as given in PubChem BioAssay AID1851 (National Center for Advancing Translational Sciences (NCATS), 2009).
# In all, about 16,000 compounds went through this assay and about 5,100 (32%) were called active. Roughly 25% stayed inconclusive and do not appear here. Calls follow the shape of the dose curve; as a rule, active = well fitted curve in the direction sought with a large enough effect; inconclusive = small, poorly fitted or top-dose-only effect, or effect the other way; inactive = no such curve, though single readings can be large or run the other way. This is one part of the list.
# Molecular target: Cytochrome P450 3A4 (Homo sapiens) (UniProt P08684)
# Sequence (P08684 whole entry, looked up): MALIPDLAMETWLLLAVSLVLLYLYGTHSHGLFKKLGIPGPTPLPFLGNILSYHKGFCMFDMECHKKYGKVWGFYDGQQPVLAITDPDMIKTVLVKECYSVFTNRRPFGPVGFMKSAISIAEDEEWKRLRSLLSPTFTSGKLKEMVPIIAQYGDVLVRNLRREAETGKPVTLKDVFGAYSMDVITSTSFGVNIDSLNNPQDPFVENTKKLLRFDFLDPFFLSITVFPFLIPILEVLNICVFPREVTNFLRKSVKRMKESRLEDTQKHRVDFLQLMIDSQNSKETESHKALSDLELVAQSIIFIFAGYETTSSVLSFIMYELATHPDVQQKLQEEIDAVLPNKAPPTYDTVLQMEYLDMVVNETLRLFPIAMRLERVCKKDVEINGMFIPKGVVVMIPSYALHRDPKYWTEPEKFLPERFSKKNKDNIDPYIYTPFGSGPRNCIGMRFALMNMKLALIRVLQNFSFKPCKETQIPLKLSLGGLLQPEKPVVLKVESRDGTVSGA
# Experiment: Cytochrome panel assay with activity outcomes
# Conditions: recombinant CYP, pro-luciferin dealkylation, luminescence, p450-cyp3a4; series mostly up to 57.1 µM; activity, negative = inhibition: at the top concentration
# % is scaled to controls: 0 for no effect and ±100 for the full control effect.
SMILES,"activity, negative = inhibition",AC50
CN(C)[C@H]1C(=O)C(C(=O)NCN2CCCC2)=C(O)[C@]2(O)C(=O)C3=C(O)c4c(O)cccc4[C@](C)(O)[C@H]3C[C@H]12,-6.5% [at 11.4 µM] (inactive),–
CC(C)c1cc(CN(C)C)c(O)c(C(C)(C)C)c1,-5.68% [at 11.4 µM] (inactive),–
O=C1[C@@H]2[C@H]3[C@H](O)[C@H](O)C/C(=N/OCc4ccccc4)[C@@H]3CC[C@H]2C(=O)N1c1ccc(F)cc1F,-19.6% [at 11.4 µM] (inactive),–
COCCn1c(=O)c(-c2cc(F)cc(F)c2)nc2cnc(Nc3cccc(OC)c3)nc21,–,7.94 µM (active)
CC(=O)NCCNc1ncncc1-c1ccccc1C(F)(F)F,–,1 µM (active)
N#CC1(Nc2ccc(-c3ccc(NC4(C#N)CCCC4)cc3)cc2)CCCC1,-20.9% [at 11.4 µM] (inactive),–
Oc1ccc(Cn2c(-c3ccc(O)cc3)nc3ccccc32)cc1,-21.1% [at 11.4 µM] (inactive),–
N#Cc1ccc(CN2CCC3(CC2)CCN(C(=O)c2cc(C(F)(F)F)cc(C(F)(F)F)c2)CC3)cc1,-6.44% (inactive),–
O=c1c(-c2ccc(F)cc2)nc2cnc(N3CCNCC3)nc2n1C1CC1,–,15.8 µM (active)
O=C(O)c1ccc(Sc2nnnn2-c2ccccc2)c([N+](=O)[O-])c1,-2.88% [at 11.4 µM] (inactive),–
C[C@H](N[C@@H](C)COc1ccccc1)[C@H](O)c1ccc(O)cc1,-12.4% [at 25.6 µM] (inactive),–
COc1ccc(CC(NC(C)=O)C(=O)NC2CCN(C(=O)Nc3ccc(Cl)cc3)CC2)cc1OC (configuration not stated),-6.41% [at 2.29 µM] (inactive),–
CCC(=O)Nc1ccccc1C(=O)OCC(=O)c1ccccc1,-9.57% (inactive),–
CCc1ccc(CN(C(=O)c2cc3ccccc3oc2=O)C2CCS(=O)(=O)C2)cc1 (configuration not stated),–,14.1 µM (active)
Nc1nnc(SCCOc2cccc(Br)c2)s1,–,12.6 µM (active)
COC(=O)C/C=C\[C@@H](C)[C@@H](/C=N\OC[C@@H](O)[C@H]1O[C@H]2OC(C)(C)O[C@H]2[C@@H]1O)NS(=O)(=O)c1ccc(C)cc1,–,3.98 µM (active)
N#CCSc1nc2cc(C(=O)N3CCCC3)ccc2c(=O)n1Cc1ccccc1,–,12.6 µM (active)
NC[C@H](O)C1CCCCCCC1,-5.4% (inactive),–
CCCCn1c(SCc2c(C)noc2C)nc2cc(S(N)(=O)=O)ccc21,–,0.708 µM (active)
COCCn1c(=O)c(CCc2ccccc2)nc2cncnc21,–,7.94 µM (active)
CCc1ccccc1NC(=O)C1C(c2ccccc2)C1(Cl)Cl (configuration not stated),–,15.8 µM (active)
CCOC(=O)c1sc(=N)n(-c2ccc(OC)cc2)c1C,–,7.08 µM (active)
Nc1ncnc2c1ncn2[C@H]1O[C@@H](C(=O)OCCO)[C@@H](O)[C@H]1O,-12.9% [at 11.4 µM] (inactive),–

SMILES,"activity, negative = inhibition",AC50
C[C@@H](C(=O)Nc1ccc2ccccc2c1)[C@@H]1C[C@@]1(C)[C@@H](NS(=O)(=O)c1ccc(-c2ccccc2)cc1)c1ccccc1,-22% (inactive),–
N#Cc1cccc(NC(=O)N2CC3(CCN(C(=O)c4ccco4)CC3)C2)c1,-26.1% (inactive),–
COc1ccccc1CNc1ncncc1-c1ccc2c(c1)OCO2,–,0.2 µM (active)
Cc1ccccc1-c1ccc2ncnc(NC3CC3)c2c1,–,3.16 µM (active)
O=C(Nc1cccc(F)c1)N1CC[C@@]2(CCCN(C(=O)c3cc(C(F)(F)F)cc(C(F)(F)F)c3)C2)C1,–,15.8 µM (active)
Cc1cccc(NC(=O)CSc2nc3nc(C)cc(C)c3c(=O)[nH]2)c1,–,3.55 µM (active)
O=C(N/N=C\c1ccc(-c2ccccc2[N+](=O)[O-])o1)C1COc2cc3ccccc3cc2O1 (configuration not stated),–,17.8 µM (active)
CCOC(=O)CSc1n[nH]c(NC(=O)c2cccc(C(F)(F)F)c2)n1,-5.41% (inactive),–
Brc1cc2c(cc1/C=N/Nc1nc(N3CCCC3)nc(N3CCOCC3)n1)OCO2,–,2.82 µM (active)
Cc1ccc(C(=O)C(OC(=O)CN2C(=O)c3ccccc3C2=O)c2ccccc2)cc1 (configuration not stated),–,7.94 µM (active)
Nc1nc(-c2ccccc2)c(-c2ccccc2)c(-c2nc(N)nc(-c3ccccc3)c2-c2ccccc2)n1,4.04% [at 11.4 µM] (inactive),–
CCN(CC)CCCNC(=O)CC1Sc2ccccc2NC1=O (configuration not stated),6.35% (inactive),–
CN(Cc1ccco1)c1ccnc(-c2ccoc2)n1,-11.2% (inactive),–
OC(COCc1ccccc1)Cn1cnc2ccccc21 (configuration not stated),–,3.98 µM (active)
Clc1ccc2c(c1)N(CCCN1CCCC13CCCCC3)c1ccccc1S2,-16.3% [at 11.4 µM] (inactive),–
CCNc1ncc2nc(-c3cn(C)c4ccccc34)c(=O)n(Cc3ccc(F)cc3)c2n1,–,15.8 µM (active)
CC(=O)/C(=N\N=C(N)N)c1ccccc1,-6.08% [at 11.4 µM] (inactive),–
CN(C)CCC=C1c2ccccc2C=Cc2ccccc21,–,inactive
COCCCn1c(=S)[nH]c2ncccc2c1=O,-24.6% (inactive),–
COc1ccc(C(=O)COC(=O)c2ccc(NC(=O)c3ccccc3)cc2)cc1,7.44% (inactive),–
CC(=O)N(O)CCCCCNC(=O)CCC(=O)N(O)CCCCCNC(=O)CCC(=O)N(O)CCCCCN,-17.3% [at 25.6 µM] (inactive),–
COc1ccccc1C1(CC(=O)Nc2nccs2)CCOC(C(C)C)C1 (configuration not stated),–,6.31 µM (active)
O=C1c2ccccc2C(=O)c2c1ccc(C(=O)O)c2-c1ccc2ccccc2c1,-2.24% [at 11.4 µM] (inactive),–

SMILES,"activity, negative = inhibition",AC50
CCC(C)(C)N=C(NC#N)Nc1cccnc1,–,5.01 µM (active)
CN1[C@H](CC(=O)c2ccccc2)CCC[C@H]1C[C@H](O)c1ccccc1,-6.77% (inactive),–
CCOC(=O)c1cnc2cc(-c3ccc(C(C)(C)C)cc3)nn2c1N,7.33% (inactive),–
COc1ccc(NC(=O)CSc2nnc(C3CC3)n2N)cc1,-8.56% [at 11.4 µM] (inactive),–
CC(=O)N1CCN(S(=O)(=O)c2ccccc2)C1c1ccccc1 (configuration not stated),–,11.2 µM (active)
O=C1CC(c2ccc3c(c2)OCO3)Sc2nc3ccccc3n21 (configuration not stated),–,2.51 µM (active)
CC1(C)CCC=[N+]1[O-],16.1% (inactive),–
Cc1cc(Cc2cc(Cc3cc(C)cc(C(C)(C)C)c3O)c(C)cc2C)c(O)c(C(C)(C)C)c1,-23.1% [at 11.4 µM] (inactive),–
CSc1c(-c2ccccc2)nc2ccccc2c1C(=O)O,4.08% (inactive),–
CCCCN(c1ccccc1)c1ncnc2c1cnn2C,-28% [at 11.4 µM] (inactive),–
COc1ccc(-c2ccc(=O)n(CC(=O)Nc3nnc(C(C)C)s3)n2)cc1OC,-18% (inactive),–
CCOC(=O)CC(NC(=O)c1ccco1)c1ccc(OC)cc1 (configuration not stated),13.6% (inactive),–
COc1ccc(-c2cnnn2-c2ccc(NC(=O)c3ccco3)cc2)cc1OC,–,1 µM (active)
CC(C)(C)n1ncc2c(=O)n(CC(=O)NCc3ccccc3Cl)cnc21,-27.1% [at 11.4 µM] (inactive),–
COc1ccc(N2C(=O)CC(S/C(N)=N/N=C(\C)c3cccs3)C2=O)cc1 (configuration not stated),–,14.1 µM (active)
CCCCNC(=O)C1CC(=O)N(c2ccc(OC)cc2)C1c1ccc(OC)cc1 (configuration not stated),3.58% [at 2.29 µM] (inactive),–
CC(C)CN=C(N)N=C(N)N,-1.21% [at 11.4 µM] (inactive),–
CC(C)(C(=O)c1cccnc1)c1cccnc1,–,1.26 µM (active)
COc1ccc(C)cc1NC(=O)CN1CCN(S(=O)(=O)c2ccc(F)cc2)CC1,–,7.94 µM (active)
C/C(=N\N=C1\NC(=O)CC(C(=O)O)S1)c1cccs1 (configuration not stated),1.69% (inactive),–
Cc1ccc2c(c1)N[C@H](c1ccc(C(=O)O)cc1)c1cccn1-2,–,0.0501 µM (active)
Cc1cccc(Cn2ncc(Cl)c(Cl)c2=O)c1,–,14.1 µM (active)
CC(C)NC(=O)CC(=O)N/N=C/c1ccc(Br)cc1,-3.05% (inactive),–

SMILES,"activity, negative = inhibition",AC50
CCc1nc(SCC(=O)N2CCCc3ccccc32)c2oc3ccccc3c2n1,–,15.8 µM (active)
COc1ccccc1N1CCN(C[C@@H]2CN3C(=O)N(C)c4ccccc4C3=N2)CC1,–,15.8 µM (active)
O=S(=O)(c1ccccc1)N1CCC2(CC1)CN(Cc1nccs1)C2,22.3% (inactive),–
O=C(c1ccco1)N1CCC[C@@]2(CCN(c3ccncc3)C2)C1,–,1.26 µM (active)
CCOC(=O)c1oc2nc(CC(C)C)c3c(c2c1N)CCC3,–,3.16 µM (active)
O=C(Nc1cccc(F)c1)N1CC[C@@]2(CCCN(C(=O)c3cnccn3)C2)C1,–,12.6 µM (active)
CCCNc1[nH]c(=O)n(C)c(=O)c1N=O,-16% [at 2.29 µM] (inactive),–
O=C(O)c1cc(N=Nc2ccc([N+](=O)[O-])cc2)ccc1O,-6.97% [at 11.4 µM] (inactive),–
Cc1ccc(NC(=O)Nc2nc(-c3ccc(C)s3)cs2)cc1,-0.444% [at 2.29 µM] (inactive),–
CC(C)(S)[C@H](N)C(=O)O,-0.648% [at 11.4 µM] (inactive),–
O=c1nc(-c2ccccc2)cn[nH]1,2.11% (inactive),–
COC(=O)C(NS(=O)(=O)c1ccc(NC(C)=O)cc1)C(C)C (configuration not stated),-23.1% (inactive),–
O=C(O)c1cc2cc(OCc3ccccc3)ccc2[nH]1,5.87% (inactive),–
O=C(N/N=C\c1cccc(O)c1)c1ccncc1,-5.33% [at 11.4 µM] (inactive),–
O=c1/c(=C\c2ccc(O)cc2)sc2n1C(c1ccccc1)C(c1ccccc1)=NN=2 (configuration not stated),20.5% [at 0.457 µM] (inactive),–
CC[C@H](C(=O)c1cccs1)C(O)(C(F)(F)F)C(F)(F)F,-6.43% [at 11.4 µM] (inactive),–
CCn1c(=O)cc(OCC(=O)Nc2cccnc2)c2ccccc21,–,7.08 µM (active)
N#CCCn1nnc2ccccc21,-10.8% (inactive),–
CC(C)c1nc2oc3ccccc3c(=O)c2c(=O)n1-c1ccccc1,26.1% (inactive),–
COC(=O)C/C=C\[C@@H](C)[C@@H](/C=N\O[C@@H](C)CN1CCCc2nc(C)c(C)cc21)NS(=O)(=O)c1ccc(C)cc1,-80.9% [at 11.4 µM] (inactive),–
COC(=O)Nc1nc2ccc(SC(C)C)cc2[nH]1,7.47% [at 25.6 µM] (inactive),–
Cn1c(-c2ccc3c(c2)OCO3)cc(=O)c2ccccc21,–,10 µM (active)
O=C(NNC(=O)c1sc2ccccc2c1Cl)Nc1ccc(Cl)cc1,–,12.6 µM (active)
